The supplement of paper PMC11001985

compound: C#CCNC(=O)CCSSCCC(=O)NCCc1ccc(C=O)c(C=O)c1; experiment: lysine labeling ratio R10:1 (500 µM / 50 µM probe), SILAC-ABPP in living cells; higher = lower intrinsic lysine reactivity toward the probe, active = 2 or less; conditions: HeLa; probe concentrations 500 vs 50 µM
In short: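 For each lysine, R is the median over forward and reverse replicates of the filtered median MS1 peptide ratio of high probe to low probe. The probe, an alkyne-tagged, disulfide-linked lysine probe, was given at 500 µM or 50 µM to living SILAC light and heavy HeLa cells in PBS at room temperature, with label swaps. Values are capped at 20.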

UniProt P78371, sequence (P78371 whole entry): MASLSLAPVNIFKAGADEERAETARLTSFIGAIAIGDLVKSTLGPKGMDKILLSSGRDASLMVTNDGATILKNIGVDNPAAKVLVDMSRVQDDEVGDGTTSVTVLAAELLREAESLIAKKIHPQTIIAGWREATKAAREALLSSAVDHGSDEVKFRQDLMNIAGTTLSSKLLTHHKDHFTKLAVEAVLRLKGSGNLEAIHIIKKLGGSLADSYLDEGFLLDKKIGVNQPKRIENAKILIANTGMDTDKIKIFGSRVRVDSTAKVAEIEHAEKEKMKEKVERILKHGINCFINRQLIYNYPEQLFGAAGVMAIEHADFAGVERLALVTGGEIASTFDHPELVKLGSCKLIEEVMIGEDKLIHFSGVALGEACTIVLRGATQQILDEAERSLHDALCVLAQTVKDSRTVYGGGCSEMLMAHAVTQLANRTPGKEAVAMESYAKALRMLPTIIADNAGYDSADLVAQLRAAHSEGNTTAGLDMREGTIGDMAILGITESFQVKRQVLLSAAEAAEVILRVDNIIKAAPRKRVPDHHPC
UniProt P10809, sequence (P10809 whole entry): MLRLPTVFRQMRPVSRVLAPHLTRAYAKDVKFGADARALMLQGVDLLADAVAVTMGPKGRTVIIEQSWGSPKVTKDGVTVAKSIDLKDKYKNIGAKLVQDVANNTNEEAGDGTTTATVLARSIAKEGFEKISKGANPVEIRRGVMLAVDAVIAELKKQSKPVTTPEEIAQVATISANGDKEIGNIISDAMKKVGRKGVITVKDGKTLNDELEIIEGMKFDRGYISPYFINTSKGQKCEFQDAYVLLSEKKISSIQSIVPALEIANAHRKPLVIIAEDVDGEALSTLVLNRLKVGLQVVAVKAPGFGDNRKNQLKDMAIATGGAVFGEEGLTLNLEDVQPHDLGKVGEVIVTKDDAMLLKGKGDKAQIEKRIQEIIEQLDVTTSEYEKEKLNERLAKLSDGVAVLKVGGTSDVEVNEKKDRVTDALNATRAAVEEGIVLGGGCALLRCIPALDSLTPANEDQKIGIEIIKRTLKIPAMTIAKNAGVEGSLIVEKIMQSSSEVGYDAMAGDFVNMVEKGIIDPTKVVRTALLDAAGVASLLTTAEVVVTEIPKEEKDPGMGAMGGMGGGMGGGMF
UniProt P49591, sequence (P49591 whole entry, looked up): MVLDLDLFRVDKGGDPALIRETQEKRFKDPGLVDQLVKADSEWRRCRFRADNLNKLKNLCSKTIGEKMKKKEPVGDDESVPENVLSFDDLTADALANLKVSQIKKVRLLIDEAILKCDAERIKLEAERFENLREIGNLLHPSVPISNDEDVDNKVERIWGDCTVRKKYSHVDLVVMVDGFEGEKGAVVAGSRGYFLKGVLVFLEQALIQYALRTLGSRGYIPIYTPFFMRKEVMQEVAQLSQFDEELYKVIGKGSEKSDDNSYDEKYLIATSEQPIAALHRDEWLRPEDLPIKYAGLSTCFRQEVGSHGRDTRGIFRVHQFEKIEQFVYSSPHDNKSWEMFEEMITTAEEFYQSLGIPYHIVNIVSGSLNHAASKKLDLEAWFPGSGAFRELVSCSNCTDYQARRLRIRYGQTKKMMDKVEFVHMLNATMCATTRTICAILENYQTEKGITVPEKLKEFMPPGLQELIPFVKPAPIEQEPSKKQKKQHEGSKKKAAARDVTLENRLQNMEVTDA
UniProt Q8IWA5, sequence (Q8IWA5 whole entry): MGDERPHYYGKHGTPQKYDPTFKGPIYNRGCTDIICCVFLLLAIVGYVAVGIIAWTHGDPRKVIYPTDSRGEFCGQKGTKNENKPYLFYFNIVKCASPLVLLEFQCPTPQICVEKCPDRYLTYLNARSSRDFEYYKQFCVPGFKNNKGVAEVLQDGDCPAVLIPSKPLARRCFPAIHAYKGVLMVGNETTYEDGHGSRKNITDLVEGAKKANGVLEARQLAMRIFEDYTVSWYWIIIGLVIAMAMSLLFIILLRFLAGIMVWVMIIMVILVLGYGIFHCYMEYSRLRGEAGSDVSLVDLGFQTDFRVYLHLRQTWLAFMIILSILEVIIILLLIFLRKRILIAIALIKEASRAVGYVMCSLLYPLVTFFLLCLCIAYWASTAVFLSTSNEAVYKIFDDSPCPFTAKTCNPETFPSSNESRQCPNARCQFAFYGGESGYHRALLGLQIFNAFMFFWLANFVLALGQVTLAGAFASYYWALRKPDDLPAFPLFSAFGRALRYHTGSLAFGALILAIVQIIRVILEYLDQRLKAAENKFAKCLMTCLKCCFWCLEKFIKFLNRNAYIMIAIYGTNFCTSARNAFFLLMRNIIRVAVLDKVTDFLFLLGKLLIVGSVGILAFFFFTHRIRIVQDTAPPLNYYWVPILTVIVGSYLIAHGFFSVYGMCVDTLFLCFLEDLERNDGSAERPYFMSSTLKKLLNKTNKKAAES
UniProt Q969P0, sequence (Q969P0 whole entry): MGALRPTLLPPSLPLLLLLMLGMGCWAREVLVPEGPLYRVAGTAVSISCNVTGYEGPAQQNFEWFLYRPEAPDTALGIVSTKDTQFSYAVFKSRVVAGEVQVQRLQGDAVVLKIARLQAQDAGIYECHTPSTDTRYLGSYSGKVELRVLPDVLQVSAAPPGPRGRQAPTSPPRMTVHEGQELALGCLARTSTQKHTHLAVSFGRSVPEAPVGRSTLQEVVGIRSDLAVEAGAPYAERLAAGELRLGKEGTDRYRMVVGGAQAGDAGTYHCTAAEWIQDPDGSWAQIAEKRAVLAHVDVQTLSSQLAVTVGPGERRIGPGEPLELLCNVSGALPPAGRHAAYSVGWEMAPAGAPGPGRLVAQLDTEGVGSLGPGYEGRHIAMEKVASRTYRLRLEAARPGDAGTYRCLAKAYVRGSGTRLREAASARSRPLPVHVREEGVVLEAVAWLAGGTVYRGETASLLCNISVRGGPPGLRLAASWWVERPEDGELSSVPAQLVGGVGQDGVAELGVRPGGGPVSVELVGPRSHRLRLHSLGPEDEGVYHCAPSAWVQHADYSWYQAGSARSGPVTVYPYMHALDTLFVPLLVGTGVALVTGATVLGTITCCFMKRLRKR
UniProt P00533, sequence (P00533 whole entry): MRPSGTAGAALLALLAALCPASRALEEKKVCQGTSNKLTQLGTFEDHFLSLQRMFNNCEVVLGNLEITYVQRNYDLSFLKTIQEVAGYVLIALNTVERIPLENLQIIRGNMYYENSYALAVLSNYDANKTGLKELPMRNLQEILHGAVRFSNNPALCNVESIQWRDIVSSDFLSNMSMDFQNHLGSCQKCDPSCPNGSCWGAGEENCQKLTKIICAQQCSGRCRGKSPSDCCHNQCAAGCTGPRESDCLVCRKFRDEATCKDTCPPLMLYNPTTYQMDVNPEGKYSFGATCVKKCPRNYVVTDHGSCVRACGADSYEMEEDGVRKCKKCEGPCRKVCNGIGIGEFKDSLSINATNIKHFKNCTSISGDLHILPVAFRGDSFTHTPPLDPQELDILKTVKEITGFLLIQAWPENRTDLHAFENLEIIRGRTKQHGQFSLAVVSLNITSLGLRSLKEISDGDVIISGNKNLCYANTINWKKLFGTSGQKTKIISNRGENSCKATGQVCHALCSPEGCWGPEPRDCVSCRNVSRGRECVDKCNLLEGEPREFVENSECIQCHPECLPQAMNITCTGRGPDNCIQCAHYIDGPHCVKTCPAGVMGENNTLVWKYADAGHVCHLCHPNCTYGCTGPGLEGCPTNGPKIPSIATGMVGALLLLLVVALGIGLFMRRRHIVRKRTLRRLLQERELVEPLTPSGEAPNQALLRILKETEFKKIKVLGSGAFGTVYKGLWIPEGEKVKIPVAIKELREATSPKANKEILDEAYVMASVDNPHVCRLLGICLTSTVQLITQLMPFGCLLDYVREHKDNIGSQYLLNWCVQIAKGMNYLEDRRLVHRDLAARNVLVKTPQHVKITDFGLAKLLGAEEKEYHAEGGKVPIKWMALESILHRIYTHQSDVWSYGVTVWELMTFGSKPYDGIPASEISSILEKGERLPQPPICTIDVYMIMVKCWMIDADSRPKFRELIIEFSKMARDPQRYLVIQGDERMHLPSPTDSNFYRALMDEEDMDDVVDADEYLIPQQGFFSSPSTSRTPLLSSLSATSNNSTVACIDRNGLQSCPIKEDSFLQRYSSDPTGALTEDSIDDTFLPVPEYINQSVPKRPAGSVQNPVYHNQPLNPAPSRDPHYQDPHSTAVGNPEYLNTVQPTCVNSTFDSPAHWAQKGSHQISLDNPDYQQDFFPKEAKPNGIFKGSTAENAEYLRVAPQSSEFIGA
UniProt O75955, sequence (O75955 whole entry): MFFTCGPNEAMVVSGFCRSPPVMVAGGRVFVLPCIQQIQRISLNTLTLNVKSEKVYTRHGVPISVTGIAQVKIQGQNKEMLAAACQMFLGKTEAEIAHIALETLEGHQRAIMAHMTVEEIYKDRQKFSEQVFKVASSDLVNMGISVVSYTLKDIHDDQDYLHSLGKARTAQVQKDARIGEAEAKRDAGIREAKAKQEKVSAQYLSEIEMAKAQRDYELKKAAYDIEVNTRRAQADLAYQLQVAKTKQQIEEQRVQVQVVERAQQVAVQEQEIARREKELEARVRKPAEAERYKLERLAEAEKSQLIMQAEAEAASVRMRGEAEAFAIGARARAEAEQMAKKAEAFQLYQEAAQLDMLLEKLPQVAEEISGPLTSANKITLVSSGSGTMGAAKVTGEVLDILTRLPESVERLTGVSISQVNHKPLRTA
UniProt Q02818, sequence (Q02818 whole entry): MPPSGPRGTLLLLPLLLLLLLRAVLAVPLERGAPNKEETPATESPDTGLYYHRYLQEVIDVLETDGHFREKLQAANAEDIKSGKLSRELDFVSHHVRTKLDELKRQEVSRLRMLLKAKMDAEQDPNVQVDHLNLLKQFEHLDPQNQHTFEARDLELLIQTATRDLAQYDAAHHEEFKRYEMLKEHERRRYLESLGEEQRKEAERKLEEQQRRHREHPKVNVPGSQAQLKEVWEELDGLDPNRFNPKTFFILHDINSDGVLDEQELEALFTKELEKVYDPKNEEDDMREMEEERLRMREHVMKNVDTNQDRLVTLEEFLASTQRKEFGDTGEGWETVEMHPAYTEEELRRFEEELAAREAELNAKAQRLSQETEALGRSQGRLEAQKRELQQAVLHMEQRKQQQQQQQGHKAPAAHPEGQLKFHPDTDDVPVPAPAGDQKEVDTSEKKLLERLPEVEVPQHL

Target | lysine labeling ratio R10:1
UniProt P06576 (lysine site: K264) | 4.08 (inactive)
NPTN (lysine site: K260) (UniProt Q9Y639) | 1 (active)
RDX (lysine site: K520) (UniProt P35241) | 1.76 (active)
PPL (lysine site: K1151) (UniProt O60437) | 3.53 (inactive)
PTPRS (lysine site: K897) (UniProt Q13332) | 2.19 (inactive)
UniProt P62277 (lysine site: K9) | 2.44 (inactive)
SLC44A2 (lysine site: K62) (UniProt Q8IWA5) | 2.64 (inactive)
NUMA1 (lysine site: K1475) (UniProt Q14980) | 5.25 (inactive)
FLOT1 (lysine site: K184) (UniProt O75955) | 1.83 (active)
NUCB1 (lysine site: K302) (UniProt Q02818) | 2.22 (inactive)
UniProt P55285 (lysine site: K418) | 1.1 (active)
IGSF8 (lysine site: K194) (UniProt Q969P0) | 1 (active)
SEMA3C (lysine site: K163) (UniProt Q99985) | 3.6 (inactive)
TKT (lysine site: K353) (UniProt P29401) | 6 (inactive)
EGFR (lysine site: K226) (UniProt P00533) | 11 (inactive)
LTF (lysine site: K320) (UniProt P02788) | 1.48 (active)
ITGA2 (lysine site: K718) (UniProt P17301) | 2.51 (inactive)
UniProt Q99623 (lysine site: K250) | 3.72 (inactive)
XRCC5 (lysine site: K481) (UniProt P13010) | 1.45 (active)
CCT2 (lysine site: K250) (UniProt P78371) | 1.5 (active)

Target | lysine labeling ratio R10:1
ENO1 (lysine site: K420) (UniProt P06733) | 2.65 (inactive)
TLN1 (lysine site: K149) (UniProt Q9Y490) | 1.5 (active)
RBMX (lysine site: K86) (UniProt P38159) | 2.06 (inactive)
COPA (lysine site: K1134) (UniProt P53621) | 2.48 (inactive)
UniProt P62269 (lysine site: K54) | 1.41 (active)
TFRC (lysine site: K161) (UniProt P02786) | 6.73 (inactive)
MCAM (lysine site: K551) (UniProt P43121) | 5.15 (inactive)
ASPH (lysine site: K588) (UniProt Q12797) | 1.1 (active)
ITGA1 (lysine site: K259) (UniProt P56199) | 4.65 (inactive)
RPS3A (lysine site: K167) (UniProt P61247) | 1.82 (active)
UniProt P49591 (lysine site: K12) | 0.947 (active)
GPI (lysine site: K34) (UniProt P06744) | 2.53 (inactive)
CCT2 (lysine site: K284) (UniProt P78371) | 1.69 (active)
APP (lysine site: K521) (UniProt P05067) | 5.65 (inactive)
UniProt Q15697 (lysine site: K143) | 2.8 (inactive)
LDLR (lysine site: K782) (UniProt P01130) | 3.22 (inactive)
ARL6IP5 (lysine site: K158) (UniProt O75915) | 2.7 (inactive)
UniProt P83731 (lysine site: K93) | 6.58 (inactive)
DDX5 (lysine site: K470) (UniProt P17844) | 4.7 (inactive)
HSPD1 (lysine site: K369) (UniProt P10809) | 2.45 (inactive)
